Bioassay records as filed in PubChem BioAssay.
L3MBTL1 block – blocks human L3MBTL1 | 230,000 compounds, 0.66% hits | Q9Y468 | AID 485360 | Potency, µM (titrated, usually from 57.1 µM), without a hit: at the highest dose activity, negative = inhibition, usual class: inhibitors | AlphaScreen L3MBTL1–H3K9me1 peptide binding; also: nearly all actives have a fitted effect of over 60% in size
Target sequence (Q9Y468 whole entry, looked up): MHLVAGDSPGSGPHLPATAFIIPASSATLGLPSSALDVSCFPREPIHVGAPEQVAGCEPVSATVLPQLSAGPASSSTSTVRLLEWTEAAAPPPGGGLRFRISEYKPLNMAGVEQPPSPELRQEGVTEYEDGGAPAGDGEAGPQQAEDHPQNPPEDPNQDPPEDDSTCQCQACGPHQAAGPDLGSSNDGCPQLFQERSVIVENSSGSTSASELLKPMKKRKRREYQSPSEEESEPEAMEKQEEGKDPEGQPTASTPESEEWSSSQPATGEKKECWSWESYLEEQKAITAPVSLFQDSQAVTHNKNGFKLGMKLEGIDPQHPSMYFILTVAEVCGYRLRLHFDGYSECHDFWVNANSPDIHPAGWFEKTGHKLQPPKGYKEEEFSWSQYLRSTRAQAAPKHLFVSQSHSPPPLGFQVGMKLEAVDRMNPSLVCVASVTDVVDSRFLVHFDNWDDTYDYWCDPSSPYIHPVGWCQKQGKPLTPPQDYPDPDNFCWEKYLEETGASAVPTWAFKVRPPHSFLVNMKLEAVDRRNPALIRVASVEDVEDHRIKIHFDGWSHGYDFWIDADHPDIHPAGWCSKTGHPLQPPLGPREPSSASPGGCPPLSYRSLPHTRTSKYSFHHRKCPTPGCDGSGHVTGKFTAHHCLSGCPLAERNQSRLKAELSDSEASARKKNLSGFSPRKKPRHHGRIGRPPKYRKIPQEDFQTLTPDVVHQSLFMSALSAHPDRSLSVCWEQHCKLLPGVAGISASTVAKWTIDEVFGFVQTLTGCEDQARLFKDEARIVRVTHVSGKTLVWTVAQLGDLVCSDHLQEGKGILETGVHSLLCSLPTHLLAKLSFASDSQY
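First, the protein-peptide complex forms for 30 min at room temperature (L3MBTL1 50 nM, biotinylated H3K9me1 peptide 75 nM). Next, compounds are pin-transferred and incubated 30 min. Finally, AlphaScreen beads are added and read after 30 min.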
RECQ1 helicase – inhibitors of human RECQ1 DNA helicase | P46063 | Potency, µM (doses to about 57.3 µM), for the others: at the highest dose activity, negative = inhibition, usual class: inhibitors | RECQ1 DNA unwinding, red fluorescence kinetic read | AID 2549 | 240,000 compounds, 0.54% hits;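 also: plate controls were vehicle for no effect and no enzyme for full effect; nearly all actives have a fitted effect of over 30% in size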
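RECQ1T1 50 nM; forked duplex (20 bp + 30-nt ss tails) 200 nM, ATP 2 mM final; pH 8.0, 2 mM MgCl2, 2.5 ug/ml poly(dI-dC); 15 min compound preincubation; discontinuous kinetic read over 2 h at RT.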
RGS12 GoLoco inh – RGS12 GoLoco-Gai1 interaction inhibition; P63096; Gai1:RGS12 GoLoco peptide FP, rhodamine, 10 min; Potency, µM (top dose mostly 61.6 µM), without a hit: top-dose activity, negative = inhibition, usual class: inhibitors; 230,000 compounds, 0.44% hits; AID 880; active = well fitted inhibition curve with a large enough effect, not every such curve was filed as active; inactive = no such curve, though single readings can be large or run the other way; also: nearly all actives have a fitted effect of over 30% in size
JMJD2E inh – inhibitors of human JMJD2E histone demethylase; B2RXH2; JMJD2E catalytic domain, FDH-coupled NADH fluorescence (FDH is formaldehyde dehydrogenase); Potency, µM (top dose mostly 57.1 µM), for the others: top-dose activity change, negative = inhibition, most hits filed as inhibitors; 230,000 compounds, 1.6% hits; AID 2147; active = well fitted inhibition curve with a large enough effect, not every such curve was filed as active; inconclusive = small, poorly fitted or top-dose-only effect, or another doubt; inactive = no such curve, though single readings can be large or run the other way;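 also: 0% = wells with enzyme and -100% = buffer wells without enzyme; nearly all actives have a fitted effect of over 50% in size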
BLM inh – inhibitors of human Bloom syndrome helicase BLM; 350,000 compounds, 0.2% hits; P54132; recombinant BLM DNA unwinding, fluorescence dequenching; Potency, µM (top dose mostly 56.1 µM), inactives show at the top dose activity change, negative = inhibition, hits mostly inhibitors;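 also: plate controls were vehicle for no effect and no enzyme for full effect; nearly all actives have a fitted effect of over 35% in size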
APE1 inh-1 – inhibitors of human APE1 endonuclease | recombinant APE1, TAMRA/BHQ-2 abasic DNA cleavage fluorescence | 350,000 compounds, 0.35% hits | Potency, µM (highest dose often 65.8 µM), inactives show top-dose activity change, negative = inhibition, usual class: inhibitors | AID 2517 | P27695;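 also: plate controls were vehicle for no effect and reference inhibitor for full effect; nearly all actives have a fitted effect of over 55% in size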
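0.75 nM APE1 + cpd, 15 min RT; start w/ 50 nM TAMRA/BHQ-2 THF-abasic dsDNA; kinetic fluor 525/598 nm ×3 reads @60 s; Δ(read3−read1); normalized to DMSO and NSC13755 control wells.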
DNA dye displace – DNA dye displacement counter-screen activity. shares compounds with APE1 inh-1. DNA fluorescent dye displacement counterscreen, fluorescence. Potency, µM (titrated, usually from 28.5 µM), for inactives: top-dose activity change, negative = inhibition, most hits filed as inhibitors. 480 compounds, 7% hits;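 also: loss of thiazole orange fluorescence as the dye is displaced from duplex DNA; 0% = ThO with dsDNA and no compound and -100% = ThO without dsDNA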
EndoIV counter – counter-screen for APE1 inhibitors: inhibitors of E. coli endonuclease IV; shares compounds with APE1 inh-1; E. coli Endo IV, fluorogenic AP-site DNA cleavage; Potency, µM (top dose mostly 27.1 µM), without a hit: at the highest dose activity change, negative = inhibition, most hits filed as inhibitors; 560 compounds, 4% hits; AID 2565;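 also: plate controls were uninhibited enzyme wells for no effect and no enzyme buffer wells for full effect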
APE1 inh-2 – confirmation of inhibitors of human APE1 endonuclease; shares compounds with APE1 inh-1; purified APE1, fluorogenic abasic-site DNA cleavage; Potency, µM (doses to about 57.1 µM), inactives show at the highest dose activity change, negative = inhibition, usual class: inhibitors; 750 compounds, 44% hits; also: nearly all actives have a fitted effect of over 30% in size
APE1 FP – displaces DNA from human APE1 in FP assay. AID 2573. Potency, µM (highest dose often 28.5 µM), for inactives: at the highest dose activity, negative = inhibition, actives largely listed as inhibitors. 480 compounds, 7% hits. shares compounds with APE1 inh-1. APE1 binding to TAMRA-labelled double-stranded DNA, fluorescence polarization displacement
Starred values were filed as active, the others as inactive; i = inactive; ? = inconclusive; / = no result shown; [ ] = another dose, or the depositor's remark. This excerpt belongs to a sample that is enriched for hits. Unless noted, calls follow the shape of the dose curve; as a rule, active = well fitted curve in the direction sought with a large enough effect; inconclusive = small, poorly fitted or top-dose-only effect, or another doubt; inactive = no such curve, though single readings can be large; an effect the other way counts as inactive or inconclusive. Unless noted, % is scaled to controls: 0 for no effect and ±100 for the full control effect; potency is read from the fitted curve at half-maximal effect.

SMILES	L3MBTL1 block	RECQ1 helicase	RGS12 GoLoco inh	JMJD2E inh	BLM inh	APE1 inh-1	DNA dye displace	EndoIV counter	APE1 inh-2	APE1 FP
CCOCCCNC(=O)C(c1ccccc1)N1Cc2ccccc2C1=O (stereo not drawn)	/	/	/	/	-0.6%	/	/	/	/	/
CC(C)Cn1nnnc1S(=O)(=O)CCc1ccccc1	/	-3.2%	-5.6%	-0.8%	-2.8%	-0.4%	/	/	/	/
CCC(C)NC(=O)c1cc(-c2ccc(OC)cc2)on1 (stereo not drawn)	/	i	2.8%	-15.2%	-0.3%	1.7%	/	/	/	/
O=C1c2c(O)cccc2C(C2OC(CO)[C@@H](O)[C@H](O)[C@H]2O)c2cc(CO)cc(O)c21 (stereo partly drawn)	-6.5%	/	/	/	/	19.8%	/	/	/	/
Nc1c(S(=O)(=O)O)cc(Nc2ccc(Nc3nc(Cl)nc(Nc4ccc(S(=O)(=O)O)cc4)n3)c(S(=O)(=O)O)c2)c2c1C(=O)c1ccccc1C2=O	/	0.891µM*	3.6%	-1.6%	/	0.631µM*	/	10µM*	0.708µM*	/
Cc1ccc([N+](=O)[O-])cc1-c1ccc(/C=C(\C#N)c2[nH]nc(N)c2C#N)o1	-2.3%	31.6µM*	4.5%	5.6%	?	?	7.08µM*	-2.9%	7.08µM*	15.9%
COc1ccc(-c2cnnc(N/N=C/c3ccc(O)c(O)c3)n2)cc1	?	15.8µM*	-5.9%	25.1µM*	-15.9%	20µM*	?	28.6%	-12.2%[24.4 µM]	15.4%
O=[N+]([O-])c1cc(/C=N\Nc2nccs2)ccc1O	/	11.2µM*	4.9%	?	28.2µM*	7.08µM*	10µM*	16.3%	1.58µM*	8.91µM*
CCCCC/C=C\C\C=C/C=C/C=C/[C@@H](SC[C@H](N)C(=O)O)[C@@H](O)CCCC(=O)O	/	-4.2%	8.8%	/	/	?	/	/	/	/
CCCCCCCC1=CC2=C(Cl)C(=O)C(C)(OC(C)=O)C(=O)C2=CO1 (stereo not drawn)	/	i	10.3%	-10.0%	-8.7%	-0.6%	/	/	/	/
COCCCNc1nc(SCc2ccccc2)nc2sc3c(c12)CCC3	-4.5%	-10.0%	12.2%	2.9%	-9.0%	0.0%	/	/	/	/
O=C(O)c1ccccc1-c1ccc(/C=c2\sc3nc4cc(Br)cnc4n3c2=O)o1	12.6µM*	14.1µM*	13.6%	-27.9%	-9.3%	22.4µM*	19.7%	16.5%	8.91µM*	?
CC[C@@H](C)[C@H](N)C(=O)O	/	/	/	/	/	-4.9%	/	/	/	/
COc1ccc(-c2cc(=O)c3c(O)c(OC)c(OC)c(OC)c3o2)cc1OC	/	-1.3%	2.9%	-14.6%	6.4%	-3.3%	/	/	/	/
CCOC(=O)C1CCN(Cc2ccc(F)cc2)CC1	-19.5%	4.8%	2.4%	-3.4%	2.2%	1.9%	/	/	/	/
O=c1cc(-c2ccc(O)cc2)oc2c(C3OCC(O)C(O)C3O)c(O)c(C3OC(CO)C(O)C(O)C3O)c(O)c12 (stereo not drawn)	/	-15.4%	-1.5%	-26.8%	-12.2%	20µM*	-7.5%	-3.9%	4.47µM*	0.6%
COC(=O)c1c(NC(=O)CN2C(=O)NC3(CCC(C)CC3)C2=O)sc2c1CCC2 (stereo not drawn)	-3.2%	/	/	/	/	-2.0%	/	/	/	/
CC1CCCN(C(C(=O)NC2CCCCC2)c2cc3c(cc2[N+](=O)[O-])OCO3)C1 (stereo not drawn)	11.2µM*	-6.4%	8.4%	3.1%	-29.6%	6.5%	/	/	/	/
NS(=O)(=O)c1ccc(N/N=C/c2ccc(O)c(O)c2O)c([N+](=O)[O-])c1	2.82µM*	3.16µM*	-10.7%	2.82µM*	15.8µM*	2µM*	12.6µM*	23.2%	5.62µM*	-9.1%
O=Nc1c(O)[nH]c2ccccc12.[Cu].[O-]/N=C1/C(=[OH+])Nc2ccccc21	/	/	0.4%[14.2 µM]	/	/	/	/	/	/	/
Cc1cc(Cn2cnc3c(cnn3C(C)(C)C)c2=O)ccc1F	/	/	/	/	/	-0.7%	/	/	/	/
COC(=O)C1(C(=O)OC)C/C=C\C/C=C\c2ccccc2C1C[N+](=O)[O-] (stereo not drawn)	/	-5.2%	1.4%	-4.2%	0.7%	3.1%	/	/	/	/
COc1ccccc1CNC(=O)CN1C(=O)CCc2cc(S(=O)(=O)N3CCOCC3)ccc21	/	/	/	/	-2.8%	/	/	/	/	/
Cc1nc(N)sc1-c1csc(NCc2ccccc2)n1	-4.1%	-4.2%	159.7%	?	-2.3%	-5.6%	/	/	/	/
COc1cc(N)c(Cl)cc1C(=O)OCCN1CCCCC1	/	-4.8%	11.8%	2.6%	-1.8%	?	-2.7%[57.1 µM]	25.9%[57.1 µM]	-4.2%	-1.8%[57.1 µM]
CCN(CC)c1ccc(S(=O)(=O)N2CCOCC2)cc1NC(=O)Nc1ccccc1	-9.7%	/	/	/	/	13.4%	/	/	/	/
COc1cc(OC)c2c(-c3ccccc3)cc(=O)oc2c1C(CC(=O)N1CCN(c2ccccc2)CC1)c1ccc2c(c1)OCO2 (stereo not drawn)	/	i	1.6%	-10.6%	-10.8%	?	1.7%	-0.5%	12.6µM*	-43.1%
CC1=CCC(C(=O)O)C(C(=O)Nc2ccc(-c3nc4ccc(C)cc4s3)cc2)C1 (stereo not drawn)	?	-25.6%	18.6%	?	-7.0%	?	/	/	-28.3%	/
COc1ccccc1CN(Cc1cc2cc(C)ccc2[nH]c1=O)Cc1nnnn1Cc1ccco1	-0.1%	i	48.2%	?	-11.7%	-10.4%	/	/	/	/
O=C1/C(=C/c2ccccn2)SC(=S)N1Cc1ccccc1	1.5%	-7.0%	-151.6%	1.1%	0.5%	?	/	/	/	/
